{
  "source": "PubChem BioAssay",
  "note": "Unmarked numbers belong to inactive results. Calls of active or inactive are those of the source.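 How the source made its calls: active means mean inhibition above 46.5%, the solvent-only control mean plus 3 SD; inactive means the rest.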",
  "data": [
    {"molecular_target": "Nuclear receptor coactivator 2 (Homo sapiens) (UniProt Q15596)", "sequence (Q15596 whole entry, looked up, the tested form may be a part)": "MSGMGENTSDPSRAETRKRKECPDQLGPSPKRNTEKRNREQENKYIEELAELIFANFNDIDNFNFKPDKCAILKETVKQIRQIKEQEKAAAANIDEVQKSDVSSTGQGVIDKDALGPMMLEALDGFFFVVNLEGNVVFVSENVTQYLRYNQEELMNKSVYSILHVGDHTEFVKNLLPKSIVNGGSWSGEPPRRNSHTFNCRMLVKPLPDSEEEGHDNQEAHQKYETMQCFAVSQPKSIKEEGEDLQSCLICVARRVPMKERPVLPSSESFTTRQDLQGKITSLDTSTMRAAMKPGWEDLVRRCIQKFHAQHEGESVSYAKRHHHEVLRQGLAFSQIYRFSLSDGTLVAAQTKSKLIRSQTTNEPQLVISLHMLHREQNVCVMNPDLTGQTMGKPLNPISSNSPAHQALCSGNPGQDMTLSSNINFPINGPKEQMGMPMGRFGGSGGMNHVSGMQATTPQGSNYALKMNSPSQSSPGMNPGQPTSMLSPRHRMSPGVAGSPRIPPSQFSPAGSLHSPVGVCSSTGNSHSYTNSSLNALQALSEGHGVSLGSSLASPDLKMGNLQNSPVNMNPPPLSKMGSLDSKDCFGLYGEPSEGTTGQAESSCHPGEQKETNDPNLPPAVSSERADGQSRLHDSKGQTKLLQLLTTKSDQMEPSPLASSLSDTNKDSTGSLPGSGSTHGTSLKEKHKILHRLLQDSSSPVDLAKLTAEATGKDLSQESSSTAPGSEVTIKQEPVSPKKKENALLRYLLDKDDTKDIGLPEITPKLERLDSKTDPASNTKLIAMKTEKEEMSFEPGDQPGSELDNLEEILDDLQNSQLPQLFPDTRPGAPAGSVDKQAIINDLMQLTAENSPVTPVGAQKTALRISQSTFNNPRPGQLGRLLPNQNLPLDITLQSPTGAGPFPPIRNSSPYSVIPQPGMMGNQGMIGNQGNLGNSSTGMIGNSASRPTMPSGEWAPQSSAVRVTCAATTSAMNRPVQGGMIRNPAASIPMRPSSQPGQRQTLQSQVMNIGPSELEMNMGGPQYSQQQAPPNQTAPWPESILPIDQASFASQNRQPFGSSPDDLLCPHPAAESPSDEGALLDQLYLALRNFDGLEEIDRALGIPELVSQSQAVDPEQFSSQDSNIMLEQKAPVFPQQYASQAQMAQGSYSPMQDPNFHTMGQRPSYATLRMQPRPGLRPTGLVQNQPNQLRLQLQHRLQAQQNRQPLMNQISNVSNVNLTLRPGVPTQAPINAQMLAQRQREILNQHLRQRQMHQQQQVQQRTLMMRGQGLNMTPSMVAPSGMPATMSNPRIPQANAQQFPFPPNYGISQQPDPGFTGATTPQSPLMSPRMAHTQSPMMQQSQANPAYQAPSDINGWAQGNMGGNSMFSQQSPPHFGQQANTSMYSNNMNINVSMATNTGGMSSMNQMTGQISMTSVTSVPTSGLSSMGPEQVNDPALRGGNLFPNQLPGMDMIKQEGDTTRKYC", "experiment": "inhibition of GAL4-SRC2 driven luciferase expression – cell-based, luminescence, HEK293, triplicate, confirmation (AID 652008);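 further: 0% = DMSO-treated cells and 100% = Gossypol at 36 µM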", "conditions": "HEK293 GAL4-SRC2 luciferase reporter, at 8.9 µM, hits give high values", "values": [
      {"smiles": "Cn1cc(S(=O)(=O)Nc2ccc3c(c2)OCCO3)cn1", "inhibition": "32.5%"},
      {"smiles": "Brc1cccc(-c2cnc3n2CCCCC3)c1", "inhibition": "29.2%"},
      {"smiles": "CCOC(=O)Cn1c(=O)c2c(nc(N3CCCCC3)n2Cc2ccccc2)n(C)c1=O", "inhibition": "4.93%"},
      {"smiles": "COc1cccc(CNC(=O)C2CCN(S(=O)(=O)c3ccc(F)cc3)CC2)c1", "inhibition": "-10.1%"},
      {"smiles": "Oc1cc2ccccc2cc1-c1nnc2n1-c1ccccc1SC2", "inhibition": "3.52%"},
      {"smiles": "Cc1c(CCC(=O)NCCCC(=O)O)c(=O)oc2cc3oc4c(c3cc12)CCCC4", "inhibition": "65% (active)"},
      {"smiles": "COc1ccc(S(=O)(=O)Nc2ccc(C)cn2)cc1", "inhibition": "-15.4%"},
      {"smiles": "C(=N\\Nc1nc2ccccc2s1)/c1ccccn1", "inhibition": "52.3% (active)"},
      {"smiles": "COc1cccc(/C=C2/SC(=S)N(CCCC(=O)Nc3ccc(O)cc3)C2=O)c1", "inhibition": "23.7%"},
      {"smiles": "Oc1cccc(C(Nc2nccs2)c2ccc3cccnc3c2O)c1", "note": "(stereo not given)", "inhibition": "7.61%"},
      {"smiles": "Cc1ccc(CC2C(=O)N(c3cc(C)ccc3C)C(=O)C2C)cc1", "note": "(stereo not given)", "inhibition": "9.44%"},
      {"smiles": "CCN(C(=O)C1CCCN(c2nnc(-n3cccc3)s2)C1)c1ccccc1C", "note": "(stereo not given)", "inhibition": "16.4%"},
      {"smiles": "Nc1nonc1-n1nnc(C(=O)N/N=C/c2ccccc2Br)c1CN1CCCC1", "inhibition": "-12.4%"},
      {"smiles": "CCOc1cc(/C=C2/NC(=O)N(Cc3ccccc3F)C2=O)ccc1O", "inhibition": "30.1%"},
      {"smiles": "CCCCCCC(=O)N(O)C1CC(=O)N(c2ccc(C)cc2)C1=O", "note": "(stereo not given)", "inhibition": "39.9%"},
      {"smiles": "CC(=O)NCCOc1nc(N2CCCCC2)nc(N2CCCCC2)n1", "inhibition": "12.1%"},
      {"smiles": "Cc1cccc(C(=O)O/N=C(\\N)c2ccccn2)c1", "inhibition": "-81.6%"},
      {"smiles": "COc1cc(Cn2c3ccc(NC(=O)CC(C)c4ccccc4)cc3c(=O)n2C)ccc1F", "note": "(stereo not given)", "inhibition": "2.27%"},
      {"smiles": "Cc1c(CCC(=O)N2CCC[C@H]2C(=O)O)c(=O)oc2c(C)c3oc4c(c3cc12)CCCC4", "inhibition": "37.5%"},
      {"smiles": "COC(=O)COc1ccc(S(=O)(=O)Nc2ccc3c(c2)OCCO3)cc1C", "inhibition": "6.48%"},
      {"smiles": "N=c1c2c3c(sc2ncn1N)CCCCC3", "inhibition": "-23.5%"},
      {"smiles": "O=C(Nc1ccc2nc3n(c(=O)c2c1)CCCCC3)c1cc([N+](=O)[O-])ccc1F", "inhibition": "30.4%"},
      {"smiles": "CC(c1nccs1)N(C)C(=O)CCc1nnc(-c2ccc(-c3ccccc3)cc2)o1", "note": "(stereo not given)", "inhibition": "30.6%"},
      {"smiles": "O=C(Cc1ccc([N+](=O)[O-])cc1)Nc1cccc(C(=O)N2CCCCC2)c1", "inhibition": "23.7%"},
      {"smiles": "NC(=O)c1cc(C(=O)c2ccc(Cl)cc2Cl)c[nH]1", "inhibition": "14.3%"}
    ]}
  ]
}
